Assay [1] is described as follows: P. berghei load reduction in hepatocytes – cell-based, HepG2, luciferase luminescence, HepG2 viability, primary screen (AID 624349; in the data active = parasite load remaining mostly below about 12%, no sharp cut-off; inactive = mostly above about 10%;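 note: 100% = mean of DMSO negative control wells on the same plate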). As to conditions: P. berghei liver stage in HepG2, luciferase luminescence, concentration not given here; parasite load remaining: stronger effect = lower value; viability: measured here: HepG2 viability without parasites.
Assay [2] can be described thus: signal quenchers or enhancers, Cy5 substrate/SSB – biochemical, NIH Clinical Collection, E. coli SSB, artefact control for HCV NS3 helicase inhibitor project (AID 743268; call rule not given here). To be noted: Cy5-oligo bound E. coli SSB, fluorescence interference.
Assay [3] concerns Hepatitis C virus NS3 helicase. The assay can be described thus: blockers of NS3h binding to DNA – biochemical, fluorescence polarization, NIH Clinical Collection, primary screen (AID 743270; call rule not given here). To be noted: NS3 helicase binding to Cy5-dT15 DNA, stronger effect = higher value, concentration not given here.
Assay [4] has as its target Single-stranded DNA-binding protein (Escherichia coli (strain K12)) (UniProt P0AGE0). The assay can be described thus: SSB-ssDNA binding inhibitors – biochemical, fluorescence polarization, NIH Clinical Collection, counter-screen for HCV NS3 helicase inhibitor project (AID 743271; in the data active = inhibition above about 28%). As to conditions: E. coli SSB-DNA binding, stronger effect = higher value, concentration not given here.

The nature of assay [5]: compounds distorting NS3 helicase fluorescence signal – biochemical, NIH Clinical Collection, artefact control for HCV NS3 helicase inhibitor project (AID 743272; call rule not given here;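 note: HCV NS3 helicase with a Cy5 labelled single stranded DNA probe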). As to conditions: fluorescence interference counterscreen, HCV NS3 helicase assay; stronger effect = lower value.
The subject of assay [6] is Neuropilin-2 / VEGF-C interaction (human). The assay is described as follows: small molecules blocking Neuropilin-2/VEGF-C interaction – biochemical, microplate binding format, z-score (AID 743281; call rule not given here). As to conditions: microplate NRP2/VEGF-C binding assay; stronger effect = lower value.
A short description of assay [7]: modulation of C. elegans fzo-1 (AID 1259413; call rule not given here;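 note: fzo-1 mutant C. elegans worms in liquid wells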). As to conditions: C. elegans fzo-1 modulator screen, mean read-out; stronger effect = higher value.
The nature of assay [8]: viability loss with induced miR-34 in A549 – imaging, A549 dox-inducible miR-34, nuclei and caspase counts, primary screen (AID 1347080;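 active = compounds whose cell count with miR-34 switched on is under 0.7 times the count with it off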). As to conditions: A549 miR-34 inducible, Hoechst nuclei count, 48 h.
Assay [9] is described as follows: galactose survival enhancers in mitochondrial complex I cybrids – cell-based, galactose medium, ATP luminescence, primary screen (AID 1645843;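 active = z-score of at least 1.8 in each of two replicates, scored against plate mean and spread of sample wells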;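 note: positive z means more ATP and so rescue of galactose-driven cybrid death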). As to conditions: complex I mutant cybrid cells, 72 h, stronger effect = higher value.
Assay [10] deals with F380Y. The assay is described as follows: BK channel mutant inhibitors and activators – cell-based, U2OS BacMam, thallium flux, beta subunits, selectivity assay, profiling panel (AID 1259406).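 Note: initial slope of Thallos dye fluorescence rise after thallium is added; log ratio against the mean of 0.3% DMSO vehicle wells on the same plate.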 As to conditions: U2OS BacMam BK variants, at 30 µM.
Assay [11] concerns F380Y/beta1. The assay is described as above. To be noted: U2OS BacMam BK variants, at 30 µM.
For assay [12], the system named is F380Y/beta2Delta. Described as above. To be noted: U2OS BacMam BK variants, at 30 µM.
In assay [13] the test system is F380Y/beta4. Described as above. To be noted: U2OS BacMam BK variants, at 30 µM.
Assay [14] concerns the target Calcium-activated potassium channel subunit alpha-1 (Homo sapiens) + Leucine-rich repeat-containing protein 26 (Homo sapiens) (UniProt Q12791+Q2I0M4). The description is as above. To be noted: U2OS BacMam BK variants, F380Y/Slo1WT/gamma1, at 30 µM.
Assay [15] relates to R275C. Described as above. To be noted: U2OS BacMam BK variants, at 30 µM.
The subject of assay [16] is R275C/beta1. The assay is described as above. As to conditions: U2OS BacMam BK variants, at 30 µM.
Assay [17] relates to R275C/beta2Delta. Described as above. As to conditions: U2OS BacMam BK variants, at 30 µM.
Assay [18] concerns R275C/beta4. The description is as above. To be noted: U2OS BacMam BK variants, at 30 µM.
Assay [19] concerns R275C/Slo1WT/beta2. Described as above. As to conditions: U2OS BacMam BK variants, at 30 µM.
Setting [20] is: stronger effect = lower value, cell number ratio, induced over uninduced.
Setting [21] is: measured here: relative caspase fold change +Dox/-Dox.
[22] abbreviates: measured here: total cells with miR-34 induction, stronger effect = lower value.
Where [23] appears, read: measured here: total cells without miR-34 induction.

The structures appear in SMILES notation. Where “and” joins values, the source holds several entries; their conditions need not be identical. Equal values may be shown once. Calls of active or inactive are those of the source.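 Rule for the calls, unless noted: active = thallium flux through the channel raised or lowered by more than 3 SD from vehicle-only wells, actives on both sides; inactive = the rest.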

Sequence of Calcium-activated potassium channel subunit alpha-1 (Homo sapiens) + Leucine-rich repeat-containing protein 26 (Homo sapiens) (Q2I0M4 whole entry, looked up, one chain of several): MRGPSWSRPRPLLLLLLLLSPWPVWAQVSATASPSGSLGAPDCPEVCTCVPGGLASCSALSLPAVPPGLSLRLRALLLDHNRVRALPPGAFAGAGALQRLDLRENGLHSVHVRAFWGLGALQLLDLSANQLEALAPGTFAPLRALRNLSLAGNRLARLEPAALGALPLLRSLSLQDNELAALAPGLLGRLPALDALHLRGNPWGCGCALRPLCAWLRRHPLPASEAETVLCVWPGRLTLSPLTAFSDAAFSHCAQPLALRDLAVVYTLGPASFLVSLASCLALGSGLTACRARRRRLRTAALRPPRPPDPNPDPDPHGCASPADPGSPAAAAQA

For `CC1CC2C3CCC4=CC(=O)C=CC4(C)[C@@]3(Cl)C(O)CC2(C)C1(O)C(=O)CO` (some centres undefined), the parasite load remaining in assay [1] was 68.1% (inactive). In assay [1], the viability was 67.8%. The fluorescence ratio in assay [2] is 0.98 (inactive); in assay [5] it was 0.95 (inactive). For the same compound, the inhibition is -0.22% (inactive) in assay [3] and -1.97% (inactive) in assay [4]. Further, the z-score is 0.0119 (inactive) in assay [6] and 1.36 (inactive) in assay [9]. For the same compound, the mean signal in assay [7] is 282 (inactive). Also, the values for the fold change in assay [8] (setting [20]) and in [8] (setting [21]) were 0.839 (inactive) and 1.07, respectively. Moreover, the cell count worked out at 7120 in assay [8] (setting [22]) and 8490 in [8] (setting [23]). The log fold change Tl+ flux was 0.104 (inactive) in assay [10]; 0.0975 (active) in [11]; -0.00287 (inactive) in assay [12]; 0.0497 (inactive) in assay [13]; 0.0373 (inactive) in [14]; -0.0315 (inactive) in assay [15]. Also, the log fold change Tl+ flux in [16] was 0.106 (active); in assay [17], 0.0411 (inactive); in assay [18], 0.0585 (inactive); in assay [19], 0.0245 (inactive).

`CC1(C)SC2C(NC(=O)C(N)c3ccccc3)C(=O)N2C1C(=O)O` (centres undefined): in assay [1], the parasite load remaining was 64.5% (inactive). In assay [1], the viability was 97.1%. Moreover, the fluorescence ratio in assay [2] was 1.05 (inactive); in [5] it was 1.03 (inactive). The inhibition is -3.18% (inactive) in [3] and -3.53% (inactive) in assay [4]. Further, the mean signal in [7] was 248 (inactive). Also, the fold change is 0.924 (inactive) in assay [8] (setting [20]) and 1.56 in assay [8] (setting [21]). The cell count in assay [8] (setting [22]) was found to be 9300; in [8] (setting [23]), 10100. The z-score in assay [9] is 0.46 (inactive). Besides, the log fold change Tl+ flux is 0.0123 (inactive) in assay [10]; -0.00858 (inactive) in [11]; -0.029 (inactive) in [12]; -0.0312 (inactive) in [13]; 0.0123 (inactive) in assay [14]; 0.0182 (inactive) in assay [15]. Moreover, the log fold change Tl+ flux was -0.0441 (inactive) in assay [16], 0.02 (inactive) in assay [17], -0.0148 (inactive) in assay [18] and -0.0117 (inactive) in assay [19].

For `CN1CCC[C@H]1c1cccnc1`, in assay [1], the parasite load remaining was 58.8% (inactive) and 68.1% (inactive) and 77.4% (inactive). Moreover, in assay [1], the viability was 92.8% and 95.3% and 105%. For the same compound, the fluorescence ratio in [2] is 1.1 (inactive); in assay [5] it was 0.97 (inactive). For the same compound, the inhibition in [3] is -3.18% (inactive); in assay [4], -0.48% (inactive). The mean signal in assay [7] is 289 (inactive). For the same compound, the fold change in assay [8] (setting [20]) is 1 (inactive) and 0.879 (inactive); in assay [8] (setting [21]), 1.38 and 3.3. The cell count in assay [8] (setting [22]) was 11100 and 11800; in assay [8] (setting [23]) it was 11100 and 13400. Moreover, in assay [9], the z-score was 1.02 (inactive). Also, the log fold change Tl+ flux in [10] is 0.0275 (inactive); in assay [11], 0.0102 (inactive); in assay [12], 0.027 (inactive); in assay [13], 0.0603 (inactive); in assay [14], -0.0145 (inactive); in assay [15] it was 0.033 (inactive). Besides, the log fold change Tl+ flux in assay [16] is 0.0044 (inactive); in [17] it was 0.0329 (inactive); in [18] it was -0.0173 (inactive); in assay [19] it was -0.00315 (inactive).

In the case of `CC1(C)SC2C(NC(=O)Cc3ccccc3)C(=O)N2C1C(=O)O` (centres undefined), in assay [1], the parasite load remaining is 67.7% (inactive). In addition, the viability in assay [1] worked out at 89.4%. For the same compound, the values for the fluorescence ratio in assay [2] and in assay [5] were 1.02 (inactive) and 1 (inactive), respectively. The inhibition in assay [3] was -1.36% (inactive); in [4] it was 1.05% (inactive). For the same compound, the mean signal in [7] is 247 (inactive). Also, the fold change in [8] (setting [20]) was 0.988 (inactive); in [8] (setting [21]) it was 2.34. Besides, the values for the cell count in assay [8] (setting [22]) and in assay [8] (setting [23]) were 10600 and 10700, respectively. Also, the z-score in assay [9] is -0.1 (inactive). Also, the log fold change Tl+ flux was -0.0498 (inactive) in [10]; -0.0346 (inactive) in assay [11]; -0.00781 (inactive) in [12]; 0.000902 (inactive) in [13]; 0.0267 (inactive) in assay [14]; 0.0404 (inactive) in assay [15]. For the same compound, the log fold change Tl+ flux in assay [16] is -0.00964 (inactive); in assay [17] it was 0.00389 (inactive); in assay [18], -0.0356 (inactive); in [19], -0.096 (inactive).

Source of the values: PubChem BioAssay.
